Laboratory results reported in PubChem BioAssay (NCI).
About 83,000 compounds went through this panel and 20% of them were active in at least one assay; those are over-represented in the sample as a whole.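 Interpretation: 100, growth as untreated; towards 0, rising growth inhibition; 0, no net growth; 0 to -100, cell death. Compounds scoring below 10 were considered active.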 A number with no mark means an inactive call. Calls of active or inactive are those of the source.

Columns and labels:
Assay in all cases: NCI-60 one-dose screen, 48 h (100 = growth as untreated, 0 = no growth, -100 = all killed)
Conditions in all cases: 10 µM unless noted
DU-145 prostate = system: DU-145 prostate
MALME-3M melanoma = system: MALME-3M melanoma
MDA-MB-231 breast = system: MDA-MB-231 breast
RXF 393 renal = system: RXF 393 renal
SF-268 CNS = system: SF-268 CNS
SF-295 CNS = system: SF-295 CNS
SF-539 CNS = system: SF-539 CNS
UACC-257 melanoma = system: UACC-257 melanoma
M14 melanoma = system: M14 melanoma
K-562 leukemia = system: K-562 leukemia

Row | Structure (SMILES) | growth (DU-145 prostate) [%] | growth (MALME-3M melanoma) | growth (MDA-MB-231 breast) | growth (RXF 393 renal) [%] | growth (SF-268 CNS) [%] | growth (SF-295 CNS) [%] | growth (SF-539 CNS) [%] | growth (UACC-257 melanoma) | growth (M14 melanoma) [%] | growth (K-562 leukemia) [%]
1 | Cc1cc(CC(=O)NCCO)n(CCO)c(=O)c1 | 110 | 115% | 109% | 110 | 101 | 104 | 107 | 93% | 103 | –
2 | C/C(O)=C(/C=N/C(=S)Nc1ccccc1)C(=O)Nc1ccccc1C | – | 89.1% | 99.7% | 104 | 97.9 | 105 | 101 | 91.2% | 100 | 100
3 | N#C/C(=C\c1ccc(C#N)cc1)C(=O)c1ccccc1 | 107 | 109% | 104% | – | 104 | 107 | 96.8 | 97.7% | 95.7 | –
4 | CCOP(=O)(OCC)/C(=C\N1C(=O)CC(=O)NC1=S)C(=O)OC | – | 102% | 93.6% | 103 | 101 | 102 | 109 | 101% | 99.2 | 103
5 | CCOC(=O)/C(O)=C(\C=N\C(=S)Nc1ccc(Cl)c(Cl)c1)C(=O)OCC | – | 89.3% | 94.3% | 97.9 | 104 | 105 | 73.9 | 98.6% | 93.2 | 92.7
6 | Cc1ccccc1CC(N)C(=O)O (configuration not stated) | – | 116% | 116% | 137 | 101 | 99.6 | 116 | 109% | 100 | 115
7 | CC(=O)C1C(=O)C(=O)N(c2cccc([N+](=O)[O-])c2)C1=O (configuration not stated) | – | 124% | 107% | 110 | 109 | 107 | 108 | 97.4% | 104 | 112
8 | O=C1C=C(c2ccccc2)C(O)(c2ccccc2)C1 (configuration not stated) | – | 108% | 92.5% | 115 | 103 | 94.1 | 104 | 97.7% | 95.5 | 86.6
9 | O=C1NC(=O)/C(=C\c2ccncc2)N1 | – | 103% | 99.1% | 102 | 97.6 | 104 | 92.7 | 97.7% | 92.6 | 117
10 | CCOP(=O)(NC(c1ccccc1)c1ccccc1)OCC | – | 89.7% | 106% | 113 | 104 | 102 | 115 | 97.8% | 105 | 114
11 | Cc1cc(Cl)cc(Cc2cc(Cl)cc(C)c2O)c1O | 30.5 | -7.41% (active) | 1.11% (active) | 56.9 | 15 | 22.6 | 12.7 | 8.59% (active) | 14.2 | –
12 | Cc1ccc[n+](CCC(N)=O)c1 | 103 | 79.3% | 92.3% | 106 | 97.6 | 93.5 | 87.3 | 103% | 109 | –
13 | O=C(NCc1ccccc1)/C(=C/c1ccccc1)NC(=O)c1ccccc1 | 111 | – | 92.6% | 93.7 | 100 | 106 | 115 | 81.1% | 101 | –
14 | O=CNCCc1ccccc1 | – | 130% | 105% | 111 | 110 | 95.8 | 115 | 103% | 102 | 89.9
15 | COC(=O)C1=C(C)C(=O)CC1 | – | 137% | 102% | 143 | 111 | 135 | 109 | 110% | 105 | 96.1
16 | CCOc1ccc2c(c1)c(C)cc(C)[n+]2CC | – | 101% | 91.3% | 96.3 | 95.2 | 54.3 | 88.7 | 76% | 102 | 47.2
17 | O=C(c1cccc(C(=O)c2ccc3c4c(cccc24)C(=O)N(c2ccccc2)C3=O)c1)c1ccc2c3c(cccc13)C(=O)N(c1ccccc1)C2=O | – | 101% | 91.1% | 102 | 97.2 | 103 | 98.7 | 92% | 99.2 | 89.8
18 | CCCCN(C(=O)CC)c1ccccc1 | 99.7 | 100% | 105% | 115 | 98.6 | 99.8 | 100 | 95.5% | 91.8 | –
19 | Cc1cc2c3ccc(C)[n+](C)c3ccc2n1C | 46.7 | 46.9% | 33.6% | 61.6 | 19 | 26.4 | 67.5 | 32.2% | 92.7 | –
20 | O=C(NCCc1ccccc1)/C(=C\c1ccc(Cl)cc1Cl)NC(=O)c1ccccc1 | – | 79.4% | 90.8% | 92.8 | 95 | 99.5 | 94.1 | 96.6% | 96.4 | 122
21 | OC(CCN1CCCCC1)(c1ccccc1)c1ccccc1 | 115 | 95.4% | 105% | 91.7 | 104 | 111 | 117 | 100% | 99.2 | –
